# Screening results deposited in PubChem by National Center for Advancing Translational Sciences (NCATS).
# p53 reactivation – restores transcriptional activity of mutant p53; 320,000 compounds, 0.063% hits; H1299 p53-A138V BP100-luciferase reporter, luminescence, 24 h; Potency, µM (titrated, usually from 92.2 µM), inactives show top-dose activity change, positive = activation, hits mostly activators; also: potency is read from the fitted curve at half-maximal effect; % of control where 0% means no effect; nearly all actives have a fitted effect of over 45% in size
#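 p53-null H1299 cells stably carrying temperature-sensitive p53-A138V and a BP100-luciferase reporter were pinned with compounds (4-point, 1:5 series) and held 24 hrs at 37 deg C. Luminescence was read 10 min after detection reagent.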
# GLS inhibitor – inhibitors of human glutaminase (GLS). GLS enzymatic activity, qHTS titration. Potency, µM (highest dose often 45.5 µM), for the others: at the highest dose activity change, negative = inhibition, usual class: inhibitors. 410,000 compounds, 0.21% hits. AID 624170; also: potency is read from the fitted curve at half-maximal effect; % is scaled to controls: 0 for no effect and ±100 for the full control effect
#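 Enzyme dispensed in phosphate buffer (45 mM, pH 8.2, 0.02% Tween-20), compounds pinned in, then 1 mM L-glutamine solution and the glutamate oxidase–HRP–Amplex Red mix added; fluorescence read immediately and again after 30 min at room temperature.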
# N370S GC – N370S glucocerebrosidase modulation, Gaucher chaperone candidate. P04062. N370S GC spleen homogenate, 4MU-glucoside fluorescence. Potency, µM (series often up to 59.4 µM), inactives show top-dose activity change, negative = inhibition, usual class: inhibitors. 330,000 compounds, 0.092% hits. AID 2101;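 also: potency is read from the fitted curve at half-maximal effect; 0% = full enzyme activity and -100% = no enzyme basal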
# BRCA1 expr act – increases BRCA1 expression | MCF7-BRCA1-FFLuc reporter, luminescence, 48 h; response scale: scaled: vehicle 0%, 10 µM genistein 100% | Potency, µM (highest dose often 46.1 µM), inactives show at the top dose activation, actives largely listed as activators | 380,000 compounds, 1.1% hits | AID 624202; also: potency is read from the fitted curve at half-maximal effect; nearly all actives have a fitted effect of over 80% in size
#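 Activators of BRCA1 expression were detected as increased firefly luciferase luminescence in engineered MCF7 cells after 48 h compound incubation. Signals were scaled to genistein 10 microM as full activation.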
# TCR activator – activators of T cell receptors; primary human leukocytes, anti-CD3, IL-2 HTRF, 48 h; Potency, µM (top dose mostly 9.22 µM), inactives show at the top dose activation of IL-2 secretion, actives largely listed as activators; 330,000 tested, under 10 active; AID 504894; also: % of control where 0% means no effect
#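 48 hr co-incubation of compounds, a-CD3 beads and primary human leukocytes; IL-2 quantified homogeneously by HTRF with anti-IL-2 K and d2 conjugates.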
# TSHR antagonist – blocks TSH signaling through the human TSH receptor; P16473; TSHR-expressing cells, TSH-stimulated cAMP HTRF, 2 h; active compounds read low; activity change, negative = inhibition, % at 11.5 µM; 330,000 compounds, 0.2% hits; AID 504810;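 active = activity change below a set negative limit, meaning inhibition stronger than a set level, cut at about -70% in these data; inconclusive = activity change between two set negative limits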; also: % is scaled to controls: 0 for no effect and ±100 for the full control effect
# Target sequence (P16473 whole entry, looked up): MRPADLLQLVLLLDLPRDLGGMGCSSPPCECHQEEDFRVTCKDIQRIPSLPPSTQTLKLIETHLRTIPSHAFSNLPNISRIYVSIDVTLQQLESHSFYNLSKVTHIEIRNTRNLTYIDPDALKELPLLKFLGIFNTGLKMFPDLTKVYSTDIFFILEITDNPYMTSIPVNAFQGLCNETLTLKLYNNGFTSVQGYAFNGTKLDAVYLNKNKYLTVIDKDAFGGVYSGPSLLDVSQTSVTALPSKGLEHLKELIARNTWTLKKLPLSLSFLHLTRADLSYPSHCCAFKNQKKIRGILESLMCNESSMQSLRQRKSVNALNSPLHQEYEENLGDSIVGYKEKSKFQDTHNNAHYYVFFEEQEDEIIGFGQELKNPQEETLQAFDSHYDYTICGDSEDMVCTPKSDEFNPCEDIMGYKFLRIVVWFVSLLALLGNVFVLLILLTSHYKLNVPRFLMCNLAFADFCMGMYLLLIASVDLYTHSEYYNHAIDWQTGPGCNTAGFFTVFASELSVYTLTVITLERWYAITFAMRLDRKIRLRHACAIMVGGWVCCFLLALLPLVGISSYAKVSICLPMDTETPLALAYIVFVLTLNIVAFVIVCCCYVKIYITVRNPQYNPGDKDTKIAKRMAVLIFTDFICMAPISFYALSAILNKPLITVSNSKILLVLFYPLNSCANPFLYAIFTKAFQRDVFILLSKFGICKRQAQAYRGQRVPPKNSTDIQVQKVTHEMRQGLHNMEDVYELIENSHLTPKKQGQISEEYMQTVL
#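 Freshly harvested TSHR cells receive pin-tooled compound, then EC80 TSH at 4nM final. After 2 hours at 37 deg C, antibody in lysis buffer and cAMP-d2 are added; 30 minutes at ambient temperature precede the HTRF read.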
# * hit, by the source's call; ? = inconclusive; · = not tested or not shown; [ ] = remark or other dose. Most compounds without a hit are left out; they make up all but 1.4% or so of the library. Unless noted, calls follow the shape of the dose curve; as a rule, active = well fitted curve in the direction sought with a large enough effect; inconclusive = small, poorly fitted or top-dose-only effect, or another doubt; inactive = no such curve, though single readings can be large; an effect the other way counts as inactive or inconclusive.
SMILES,p53 reactivation,GLS inhibitor,N370S GC,BRCA1 expr act,TCR activator,TSHR antagonist
COc1c(C)cccc1C(=O)Nc1ccc(CN2CCOCC2)cc1,?,3%,18%,2.5µM*,-10%,10
CN1CCN(C2Cc3ccccc3Sc3ccc(S)cc32)CC1 (stereo not drawn),·,·,13µM*,·,·,·
CC(=O)c1cccc(NC(=O)c2cc(-c3ccco3)on2)c1,?,0%,-2%,10µM*,0%,-10
CN(C)c1cccc(C(=O)Nc2ccc(N3CCOCC3)cc2)c1,1%,45%,7%,11µM*,4%,-14
Cn1c(Oc2ccccc2)nc2c1c(=O)n(Cc1ccc(Cl)cc1Cl)c(=O)n2C,·,11µM*,·,·,·,·
O=S(=O)(c1ccccc1)n1ccc(-c2cnc(-c3ccccc3)s2)n1,18%,3%,-3%,7.9µM*,-1%,-25
CC(N=c1ccccn1C(=O)Nc1ccc(Cl)cc1)c1ccco1 (stereo not drawn),14%,-3%,4%,10µM*,2%,-3
Cc1onc(-c2c(F)cccc2Cl)c1C(=O)N[C@@H]1C(=O)N2C(C(=O)O)C(C)(C)S[C@H]12 (stereo partly drawn),-2%,11µM*,-3%,0%,-15%,1
Cc1ccc(N=C2NC(=O)/C(=C/c3cccn3C)S2)cc1,28%,2%,-23%,3.5µM*,-5%,-5
C/C(=N\Nc1ccccn1)c1ccc(N2CCOCC2)cc1,2%,17%,-4%,4.5µM*,-1%,-3
CN(C)c1ccc(/C=C/c2ccnc3ccccc23)c(N)c1,·,·,·,-69%,·,·
CC1CCCN(C(=O)CNC(=O)c2cccs2)C1 (stereo not drawn),?,3%,·,10µM*,-6%,3
CSc1ccc(/C=C2\C=C(C(O)c3ccc(SC)cc3)c3ccccc32)cc1 (stereo not drawn),·,·,·,0%,·,·
O=C(CSc1ccccc1C(=O)O)c1ccccc1,?,2%,2%,66%,3%,1
COc1cc2nc(N3CCOCC3)nc(NC3CCN(C)CC3)c2cc1OC,·,·,·,5%,·,·
CC1(C(=O)O)CCC2(C)CCC3(C)C(=CC(=O)C4C5(C)CCC(O)C(C)(C)C5CCC43C)C2C1 (stereo not drawn),·,1%,·,·,·,·
COc1cccc(N2CCN(C(=O)c3ccc(CS(=O)c4cccc(Cl)c4)o3)CC2)c1 (stereo not drawn),·,7%,·,·,·,·
Cc1cc(C(=O)CSc2ccc(Cl)cc2)cc(C)c1OC(=S)N(C)C,?,6%,3%,5µM*,1%,-9
Cc1cccc(OCC(=O)Nc2ccc(O)c(-c3nc4ccccc4o3)c2)c1,·,·,·,3%,·,·
C(=N\Nc1nc2ccccc2[nH]1)/c1ccc2c(c1)OCO2,15%,46%,-4%,13µM*,8%,-17
C[n+]1c(-c2ccccc2)cc2c(=Cc3ccccc3)c3ccccc3n21,·,-25%,·,-92%,10%,·
N#Cc1c[nH]n2c(NC3CCCC3)c(-c3ccc(Br)cc3)nc12,·,-16%,·,·,·,·
O=C(Nc1ccc(Cl)cc1)c1cc2c(cc1O)[nH]c1ccccc12,7%,13µM*,?,-89%,8%,-110*
COC(=O)c1ccc(COc2ccccc2/C=C(\C#N)C(=O)Nc2c(C)cccc2C)cc1,4%,-7%,18%,-69%,1%[46.1 µM],-34
CC1CCCN(c2ncnc3c2nc2n3CCCCC2)C1 (stereo not drawn),·,0%,·,11µM*,·,·
SMILES,p53 reactivation,GLS inhibitor,N370S GC,BRCA1 expr act,TCR activator,TSHR antagonist
O=CNc1ccc(/C=C/c2ccnc3ccccc23)cc1,·,·,·,29%,·,·
CCc1cc2c(CN(C)Cc3ccccc3F)cc(=O)oc2cc1O,1%,13%,?,-62%,-2%,3
CS(=O)(=O)Nc1ccc(C2=NN(S(C)(=O)=O)C(c3ccc4c(c3)OCO4)C2)cc1 (stereo not drawn),?,5%,-24%,4.5µM*,4%[46.1 µM],0
Cc1ccccc1Nc1nnc(-c2ccc(C)c(S(=O)(=O)N3CCCCC3)c2)c2ccccc12,·,7%,·,·,·,·
CC(C)C[C@@H](CNCC(=O)[C@H](CC(C)C)NC(=O)c1[nH]cnc1C(=O)N[C@H](CN)CC(C)C)NC(=O)c1nc[nH]c1C(=O)N[C@@H](Cc1ccccc1)C(=O)O,·,-13%,·,9%,-1%,·
COc1cc2ccccc2cc1C(=O)Nc1ccc(N2CCN(C)CC2)cc1,20µM*,·,0%,20%[1.84 µM],-4%,-1
C(=N\Nc1nc2ccccc2[nH]1)/c1cccs1,?,?,-18%,10µM*,0%,-2
N/C(=N\OC(=O)COc1ccccc1)c1ccncc1,11%,2%,2%,13µM*,-2%,14
O=C1c2ccccc2NC2(CCCCC2)N1c1ccc(O)cc1,12%,18%,-2%,11µM*,2%,17
CCOc1ccc(NC(=O)c2oc3ccccc3c2NC(=O)Cc2ccc(OC)c(OC)c2)cc1,·,4%,·,11µM*,·,·
O=C(Nc1cccc(Cl)c1)c1cc(N=Nc2ccc([N+](=O)[O-])cc2Cl)ccc1O,6%,-2%,-6%,-33%,8%,-98*
O=C(COc1ccc2c(c1)OCO2)Nc1ccccc1C(F)(F)F,?,-13%,5%,10µM*,7%,-2
CCc1cc(/C=C/c2ccnc3ccccc23)ccc1N(C)C,·,·,·,-23%,·,·
Cc1cc2nc(-c3ccc(SCc4ccc(C(=O)O)cc4)nc3)[nH]c2cc1C,15%,-22%,-2%,11µM*,6%,-17
O=C(Nc1ccc(Cl)cc1Cl)C1=Cc2ccccc2OC1,?,1%,6%,10µM*,-1%,-12
Oc1ccc2ccccc2c1SSc1c(O)ccc2ccccc12,·,·,·,·,·,15
c1ccc2cc(OCCOCCOc3ccc4ccccc4c3)ccc2c1,-3%,2%,9%,1%,4%,-10
O=C(Nc1ncc(Cc2ccccc2)s1)C1CCN(C(=O)c2ccco2)CC1,·,·,·,-12%,·,·
Cc1ccc(C(=O)Nc2ccc3nc(SCC(=O)N4CCCc5ccccc54)sc3c2)cc1,·,-3%,·,·,·,·
O=C(Nc1ccc2c(c1)CCC2)c1cnccn1,?,6%,-13%,3.5µM*,3%,10
C/C=C/c1ccc(OCC(=O)OCc2csc(Nc3ccc(C)cc3)n2)c(OC)c1,?,-2%,-3%,11µM*,11%[46.1 µM],-2
CC(=O)NC(CCC(N)=O)C(=O)O (stereo not drawn),·,-6%,·,·,·,·
Fc1cccc(Cl)c1CSc1nnc2ccccn12,18%,-12%,8%,?,-4%,20
Nc1cc(Cl)nc(N/N=C/c2ccc([N+](=O)[O-])cc2)n1,5%,6%,-6%,22%,-2%,39
OC(C[n+]1ccccc1Cl)c1ccccc1 (stereo not drawn),·,·,·,17%,·,·
COc1ccc(N(Cc2cccs2)C(=O)COc2cc(C)c(Cl)c(C)c2)cc1,·,7%,·,·,·,·
